Experimental data published in the supplement of paper PMC4166925.
± gives the standard deviation of the averaged measurements. In all, about 33,000 sequences were measured (“E-score (dimensionless, -0.5 to 0.5)”: median about -0.049, highest 2% from about 0.37 on). The sample holds the highest values, similar sequences and a random draw of the others, so the mix is not that of the screen.

Tested on: T1, PmTbr T-box DNA-binding domain (GST fusion)
T1 sequence: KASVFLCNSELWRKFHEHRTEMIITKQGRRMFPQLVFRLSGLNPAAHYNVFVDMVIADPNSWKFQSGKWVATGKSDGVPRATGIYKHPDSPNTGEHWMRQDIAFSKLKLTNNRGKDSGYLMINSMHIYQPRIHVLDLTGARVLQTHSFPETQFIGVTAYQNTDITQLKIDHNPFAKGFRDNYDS
Test: PBM E-score of 8-mer (E-score (dimensionless, -0.5 to 0.5)); Tbr is Tbrain of the sea star Patiria miniata (Pm) or the sea urchin Strongylocentrotus purpuratus (Sp); higher = stronger binding preference
Details: the construct has about 5 more residues each side
Summary of the method: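 Universal Agilent oligonucleotide arrays, made double-stranded by primer extension, were incubated with 200 nM GST-fused Tbr T-box DNA-binding domain in PBS (pH 7.5). The protein was expressed in BL21 E. coli at 20 °C and purified by glutathione affinity chromatography. After scanning and quantification, the Universal PBM Analysis Suite assigned an enrichment E-score to each ungapped 8-mer, averaged over duplicate arrays.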

Row | Sequence | PBM E-score of 8-mer
1 | AAATAGGG | -0.0426 ± 0.12
2 | AATTGGTC | -0.139 ± 0.051
3 | GAGACAGC | 0.0107 ± 0.051
4 | AATGATCG | -0.0804 ± 0.013
5 | AGATTCGG | -0.173 ± 0.036
6 | GGTGATAC | 0.364 ± 0.025
7 | AGAGGGTC | -0.202 ± 0.011
8 | ATCAATAA | -0.279 ± 0.033
9 | GCTCTAGA | -0.268 ± 0.07
10 | GAGCCATC | -0.0135 ± 0.0062
11 | CTGCGACA | 0.172 ± 0.015
12 | CTGTGGAC | -0.104 ± 0.0043
13 | CCTCGCGA | 0.281 ± 0.00058
14 | CGTGGCAC | 0.233 ± 0.052
15 | AGGGTGTA | 0.317 ± 0.0034
16 | AGTGTGTC | 0.248 ± 0.0093
17 | ACGTGTGA | 0.4818 ± 0.0022
18 | ACACCCGC | 0.376 ± 0.011
19 | AGTCATCG | -0.153 ± 0.0094
20 | AGTGATAA | 0.317 ± 0.052
21 | ACGTGCGA | 0.4433 ± 0.0027
22 | GTCGACGA | 0.155 ± 0.015

Row | Sequence | PBM E-score of 8-mer
23 | AAGTGCGA | 0.4835 ± 0.00061
24 | AGGCGTTG | 0.369 ± 0.0053
25 | GACACACC | 0.287 ± 0.073
26 | ACGAGGTC | -0.113 ± 0.027
27 | AGATAGTC | -0.0975 ± 0.03
28 | CTGGCGAC | 0.124 ± 0.059
29 | ATGGCGGA | -0.225 ± 0.027
30 | ACGTGACA | 0.385 ± 0.023
31 | ACTGTTAC | 0.118 ± 0.043
32 | AACACCAA | 0.393 ± 0.011
33 | ATGGCACG | 0.189 ± 0.041
34 | ATTCGCAC | 0.4784 ± 0.002
35 | TTAAGAAA | -0.165 ± 0.066
36 | AGGCGTGA | 0.4805 ± 0.00059
37 | ATCACGCG | 0.334 ± 0.023
38 | ACTCTTCT | -0.264 ± 0.02
39 | AACACATG | 0.317 ± 0.013
40 | AAACCTGT | 0.0415 ± 0.013
41 | ACGTGAAC | 0.112 ± 0.051
42 | ACTTGTTG | 0.332 ± 0.018
43 | AATAGGTC | -0.258 ± 0.012
44 | GCACCCTA | 0.133 ± 0.089

Row | Sequence | PBM E-score of 8-mer
45 | ACACCCCC | 0.379 ± 0.017
46 | ACACATAA | 0.251 ± 0.0089
47 | ACTCACAC | 0.4612 ± 0.00083
48 | TCTTGCCA | 0.0678 ± 0.023
49 | AGACAGAG | -0.139 ± 0.052
50 | CTTAGGAA | -0.24 ± 0.011
51 | CGTGCTAC | 0.185 ± 0.0064
52 | AGTTCTGC | -0.332 ± 0.0036
53 | ACATATGA | 0.0313 ± 0.063
54 | AGTGAGGG | -0.0175 ± 0.1
55 | CCTAAGAC | -0.178 ± 0.094
56 | CGCGTGAC | 0.342 ± 0.0057
57 | CGGCCAGA | -0.215 ± 0.011
58 | AAGGTTTG | -0.16 ± 0.015
59 | TCGCGAAA | 0.409 ± 0.025
60 | ATGTCACA | 0.375 ± 0.013
61 | CAGGGATA | -0.326 ± 0.061
62 | GGAGAGCC | -0.27 ± 0.039
63 | GGGTATTA | -0.139 ± 0.091
64 | ACTGCGAT | 0.107 ± 0.048
65 | GGATACCC | -0.327 ± 0.049
66 | ATTCACAG | 0.355 ± 0.0076

Row | Sequence | PBM E-score of 8-mer
67 | AAATAGGT | 0.0404 ± 0.07
68 | GGCGTGCA | -0.00275 ± 0.035
69 | ACTAGCAG | -0.0294 ± 0.074
70 | GCGCTCCC | -0.133 ± 0.028
71 | CCACCACG | -0.00839 ± 0.13
72 | CAGCGGTA | -0.061 ± 0.018
73 | GCTAACCC | 0.00156 ± 0.0032
74 | ACACCCTA | 0.383 ± 0.018
75 | TACAACGA | -0.18 ± 0.034
76 | ACACCACT | 0.254 ± 0.012
77 | GCTATCTA | -0.0532 ± 0.092
78 | GAAGGTAA | 0.00393 ± 0.033
79 | GAAGTGAC | 0.379 ± 0.017
80 | GCCATAAA | -0.0292 ± 0.012
81 | ATGCGATA | 0.0765 ± 0.014
82 | GAGGTGCC | 0.409 ± 0.03
83 | ACTGTTAG | 0.217 ± 0.017
84 | CTCGCTAC | 0.0679 ± 0.05
85 | ATGTGTTA | 0.446 ± 0.0057
86 | CTTAACAA | 0.201 ± 0.041
87 | ATATTCTC | -0.0331 ± 0.008
